Measured values as given in the supplement of paper PMC7366291.
Structures can show the parent of a compound that is named as a salt. ± gives the standard deviation of the averaged measurements.

test system: Danio rerio Tg(wt1b:EGFP) embryo, pronephros; test: pronephric angle neck segment to proximal convoluted tubule (mean of left and right), fold change vs DMSO control; higher = larger pronephric angle; settings: 25 µM; exposure: 24-48 hpf
In short: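 From 24 to 48 hpf, at 28.5°C, dechorionated Tg(wt1b:EGFP) zebrafish embryos sat in HEPES-buffered E3 with 0.003% PTU carrying 25 μM compound and 0.5% DMSO. Their pronephroi were imaged dorsally in 96-well plates filled with agarose, using 470 nm light and 10 z-slices. A Fiji macro measured distances and angles between 16 reference points that were set manually on maximum projections, and any value more than 2 SD from its feature mean was excluded. Features are expressed as fold change relative to the mean of DMSO-treated embryos imaged on the same day.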

Row | SMILES | pronephric angle neck segment
1 | CCC(C)C1O[C@]2(C=C[C@@H]1C)C[C@@H]1CC(C/C=C(\C)[C@@H](OC3C[C@H](OC)[C@@H](OC4C[C@H](OC)[C@@H](O)[C@H](C)O4)[C@H](C)O3)[C@@H](C)/C=C/C=C3\COC4[C@H](O)C(C)=CC(C(=O)O1)[C@]34O)O2 (some centres undefined) [Avermectin B1a] | 1.14 ± 0.069
2 | CCNCC(O)c1cccc(O)c1 (centres undefined) [Etilefrine hydrochloride] | 0.951 ± 0.051
3 | COc1ccc(C(=O)N2CCCC2=O)cc1 [Aniracetam] | 1.02 ± 0.019
4 | CCN[C@@H](C)Cc1cccc(C(F)(F)F)c1 [Dexfenfluramine hydrochloride] | 1.01 ± 0.03
5 | C1CCc2nnnn2CC1 [Pentylenetetrazole] | 0.956 ± 0.021
6 | C(#CCN1CCCC1)CN1CCCC1 [Tremorine dihydrochloride] | 1.03 ± 0.015
7 | COc1ccc(CCN2CCC(Nc3nc4ccccc4n3Cc3ccc(F)cc3)CC2)cc1 [Astemizole] | 1.01 ± 0.022
8 | O=c1[nH]c2ccccc2n1C1CCN(CCCC(c2ccc(F)cc2)c2ccc(F)cc2)CC1 [Pimozide] | 0.976 ± 0.099
9 | C=CCC1(CC(C)C)C(=O)NC(=O)NC1=O [Butalbital] | 1.01 ± 0.11
10 | CN1CCC2(C)c3cc(O)ccc3N(C)C12 (single isomer, unassigned; (-)) [(-)-Eseroline fumarate salt] | 1.02 ± 0.043
11 | N[C@@H]1C[C@H]1c1ccccc1 [Tranylcypromine hydrochloride] | 1.01 ± 0.038
12 | C[C@]12CC[C@@H](O)C[C@H]1CC[C@@H]1[C@@H]2CC[C@]2(C)C(=O)CC[C@@H]12 [3-alpha-Hydroxy-5-beta-androstan-17-one] | 1 ± 0.013
13 | COc1ccc(OC)c(C(O)C(C)N)c1 (centres undefined) [Methoxamine hydrochloride] | 0.976 ± 0.021
14 | COc1cc2c(c(OC)c1OC)-c1ccc(OC)c(=O)cc1[C@@H](NC(C)=O)CC2 [Colchicine] | 1.06 ± 0.044
15 | CN1[C@@H]2CC[C@H]1C[C@@H](OC1c3ccccc3CCc3ccccc31)C2 [Deptropine citrate] | 0.939 ± 0.061
16 | CC(=O)NC1CCSC1=O (racemic) [N-Acetyl-DL-homocysteine Thiolactone] | 1 ± 0.066
17 | CC(C)(C)NCC(O)c1ccccc1Cl (centres undefined) [Tulobuterol] | 1.01 ± 0.039
18 | C[C@]12CC[C@H](O)C[C@@H]1CC[C@@H]1[C@@H]2CC[C@]2(C)C(=O)CC[C@@H]12 [Epiandrosterone] | 1.04 ± 0.022
19 | C[C@@H]1O[C@@H](O[C@@H]2C=C3CC[C@@H]4[C@H](CC[C@]5(C)[C@@H](c6ccc(=O)oc6)CC[C@]45O)[C@@]3(C)CC2)[C@H](O)[C@H](O)[C@H]1O [Proscillaridin A] | 1.2604 ± 0.00066
20 | CC(C)(N)Cc1ccccc1 [Phentermine hydrochloride] | 0.979 ± 0.031
21 | O=c1[nH]oc2c1CCNC2 [THIP Hydrochloride] | 0.961 ± 0.03
22 | CC(=O)OCC(=O)[C@H]1CC[C@H]2[C@@H]3CC[C@H]4C[C@H](O)CC[C@]4(C)[C@H]3C(=O)C[C@]12C [Alfadolone acetate] | 1 ± 0.018
23 | CCC(=O)O[C@@](Cc1ccccc1)(c1ccccc1)[C@@H](C)CN(C)C [Levopropoxyphene napsylate] | 0.996 ± 0.044
24 | CNC(=O)Oc1ccc2c(c1)[C@]1(C)CCN(C)[C@@H]1N2C [Eserine hemisulfate salt] | 0.981 ± 0.013
25 | c1ccc2c(c1)OCC(C1=NCCN1)O2 (centres undefined) [Idazoxan hydrochloride] | 1.02 ± 0.021
26 | COc1ccc(Cc2nccc3cc(OC)c(OC)cc23)cc1OC [Papaverine hydrochloride] | 0.968 ± 0.018
27 | CN[C@@H]1[C@@H](O)[C@@H](O[C@@H]2[C@@H](O)[C@H](O[C@H]3O[C@H](CN)CC[C@H]3N)[C@@H](N)C[C@H]2N)OC[C@]1(C)O.CN[C@@H]1[C@@H](O)[C@@H](O[C@@H]2[C@@H](O)[C@H](O[C@H]3O[C@H]([C@@H](C)N)CC[C@H]3N)[C@@H](N)C[C@H]2N)OC[C@]1(C)O.CN[C@@H]1[C@@H](O)[C@@H](O[C@@H]2[C@@H](O)[C@H](O[C@H]3O[C@H]([C@@H](C)NC)CC[C@H]3N)[C@@H](N)C[C@H]2N)OC[C@]1(C)O [Gentamicine sulfate] | 1.01 ± 0.029
28 | CC[C@@H](CO)NC(=O)[C@@H]1C=C2c3cccc4[nH]cc(c34)C[C@H]2N(C)C1 [Methylergometrine maleate] | 1.05 ± 0.031
29 | C[N+]1(C)CCOC(O)(c2ccc(-c3ccc(C4(O)C[N+](C)(C)CCO4)cc3)cc2)C1 (centres undefined) [Hemicholinium bromide] | 1 ± 0.1
